Keap1 Nrf2 FP – disrupts human Keap1 binding to Nrf2 peptide; Q14145; Keap1 Kelch-Nrf2 peptide fluorescence polarization, 1536-well; inhibition, % at 9.4 µM; hit rate 0.15% among 340,000; AID 504523; in the data active = inhibition above about 12%;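 note: human Keap1 Kelch domain with fluorescein labeled Nrf2 9mer peptide probe; higher means more block of Keap1 binding to Nrf2 peptide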
Target sequence (Q14145 whole entry, looked up, the tested form may be a part): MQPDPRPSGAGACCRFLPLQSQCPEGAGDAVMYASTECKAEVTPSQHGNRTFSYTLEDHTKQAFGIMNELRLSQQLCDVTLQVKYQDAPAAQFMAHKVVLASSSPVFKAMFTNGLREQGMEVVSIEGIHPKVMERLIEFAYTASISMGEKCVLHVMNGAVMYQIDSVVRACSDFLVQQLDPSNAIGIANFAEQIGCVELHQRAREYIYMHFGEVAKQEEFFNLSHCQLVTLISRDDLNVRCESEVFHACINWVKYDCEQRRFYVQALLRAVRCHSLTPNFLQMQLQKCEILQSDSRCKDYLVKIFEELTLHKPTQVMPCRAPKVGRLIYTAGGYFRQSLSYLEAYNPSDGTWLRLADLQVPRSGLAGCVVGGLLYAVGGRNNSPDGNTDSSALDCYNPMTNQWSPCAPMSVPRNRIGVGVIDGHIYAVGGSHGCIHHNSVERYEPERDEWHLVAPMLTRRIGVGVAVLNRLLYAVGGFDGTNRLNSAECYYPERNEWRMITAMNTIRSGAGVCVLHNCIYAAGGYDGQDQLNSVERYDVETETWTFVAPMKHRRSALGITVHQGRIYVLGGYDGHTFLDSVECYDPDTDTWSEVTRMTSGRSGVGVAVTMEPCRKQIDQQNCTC
Cardiac RTF inh – cardiac RTF calcium desensitization. P19429+P45379. IANBD-labeled cardiac RTF, Ca2+ fluorescence. inhibition, % at 7.15 µM. hit rate 0.12% among 340,000;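 active = inhibition above the mean inhibition of all tested compounds plus 3 SD, cut at about 17% in these data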;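 note: assay run at fixed EC70 calcium of 1.6 mM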
LANA DNA inh – KSHV C-LANA DNA binding inhibition; inhibition, % at 9 µM; MBP-C-LANA/FAM-LBS DNA binding, fluorescence polarization; AID 504423; hit rate 0.078% among 340,000;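 active = highest replicate inhibition at or above 60% at 9 µM, even if other replicates fall short; inactive = all replicates below 60% inhibition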
cardiac RTF act – increases calcium sensitivity of human cardiac regulated thin filaments | P19429+P45379 | IANBD-labeled TnC RTF fluorescence at EC20 calcium; 0% EC20 calcium, 100% full calcium | activation, % at 7.2 µM | hit rate 0.24% among 340,000;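 active = activation above the mean over all tested compounds plus 3 SD, cut at about 30% in these data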;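 note: rise in fluorescence read as greater calcium sensitivity of cardiac thin filaments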
eLon inh – inhibits E. coli Lon protease | inhibition, % at 7.94 µM | AID 602123 | P0A9M0 | hit rate 0.42% among 360,000 | purified E. coli Lon protease, fluorescence polarization; in the data active = inhibition above about 13%, passing the limit was not always enough
E coli Lon conf – E. coli Lon inhibition confirmation. inhibition, % at 7.94 µM. purified E. coli Lon, fluorescence polarization. shares compounds with eLon inh. AID 602230. hit rate 31% among 1,400; in the data active = inhibition above about 16%
Hits are given with their value; . = inactive; / = not tested or not shown. The list is not random: actives were taken first. Their share in the collection is about 0.82%.

SMILES | Keap1 Nrf2 FP | Cardiac RTF inh | LANA DNA inh | cardiac RTF act | eLon inh | E coli Lon conf
O=C1C=C(Nc2ccccc2O)c2ccccc2C1=O | . | . | . | . | 43 | .
Cc1ccc(C(=O)N2CCN(c3ccccn3)CC2)cc1 | . | . | . | . | . | /
O=C1CCC/C1=C/Nc1ccc(Cl)cc1 | . | . | . | . | . | /
Cc1cc(S(=O)(=O)c2ccc(Cl)cc2)nc(S(=O)(=O)c2ccc(Cl)cc2)c1C#N | / | / | / | / | . | /
CCOC(=O)/C=c1\s/c(=C\c2ccc(C)cc2)c(=O)n1CC(=O)NCc1ccco1 | . | . | . | . | 24 | .
c1cnc2ccc3ncccc3c2c1 | . | . | . | . | . | /
CCn1c2ccccc2c2cc(NS(=O)(=O)c3ccccc3C)ccc21 | . | . | . | . | 14 | .
COc1ccc(-c2c(C(=O)c3ccccc3)[nH]c(N)c2C(=O)NCc2ccccc2)cc1OC | / | / | / | / | . | /
Nc1ccc2c(O)cc(S(=O)(=O)O)cc2c1 | . | . | . | 58 | 137 | .
O=C1CCCC/C1=C\Nc1ccc(C(=O)O)c(O)c1 | . | . | . | . | 44.0 | .
COc1ccc(NC(=O)C2(C)CCN2C(=O)c2ccccc2CCc2ccccc2)cc1OC (stereo unspecified) | / | / | / | / | . | /
CCNC(=O)C1(C)CCCN(Cc2noc(-c3c(C)noc3C)n2)C1 (stereo unspecified) | / | / | / | / | . | /
CC1(C)CC(=O)C/C(=N/NC(=O)COc2ccc(Cl)cc2Cl)C1 | . | . | . | . | 25.5 | .
O=C1NC2c3c(I)sc(I)c3C(=O)C2O1 (stereo unspecified) | . | . | . | . | 105 | 17
CCOC(=O)c1cc2ccccc2n1C1CCN(C)CC1 | / | / | / | / | . | /
CC(=O)c1ccc(NC(=O)CN2C(=O)NC3(CCc4ccccc43)C2=O)cc1 (stereo unspecified) | . | . | . | . | 19 | .
Nc1c(C(=O)NC2CC2)c2nc3ccccc3nc2n1-c1ccc2c(c1)OCO2 | . | . | . | . | 19 | 31
CC(C)C[C@H]1CNC(=S)N1C[C@H]1CCCN1C[C@H](CC(C)C)N1C[C@H](Cc2ccc(O)cc2)N(CC2CCCCC2)C1=S | / | / | / | / | . | /
CCCN1C(=O)/C(=C/c2c(NCCCOC(C)C)nc3c(C)cccn3c2=O)SC1=S | . | . | . | . | . | /
CCN(C(=O)COC(=O)CC(C)c1ccccc1)c1c(N)n(Cc2ccccc2)c(=O)[nH]c1=O (stereo unspecified) | . | . | . | . | . | /
C=CCn1c(Sc2nc(C)cs2)nc2c1c(=O)[nH]c(=O)n2C | . | . | . | . | 22.2 | .
Oc1ccc(NC(=S)N=Nc2c(O)[nH]c3ccccc23)cc1 | . | . | . | . | 18 | 21
CNC(=O)OC1CC2CC1[C@H]1CCCCN1C2=O (stereo partly specified) | / | / | / | / | . | /
NNC(=O)CNC(=O)C12CC3CC(CC(C3)C1)C2 | . | . | . | . | 16.6 | .
O=C(Oc1ccc2c(c1)O/C(=C\c1ccncc1)C2=O)c1cccs1 | . | / | . | / | 54.5 | 23.9
SMILES | Keap1 Nrf2 FP | Cardiac RTF inh | LANA DNA inh | cardiac RTF act | eLon inh | E coli Lon conf
O=C1c2ccccc2-c2n[nH]c3cccc1c23 | . | . | . | . | 22.6 | 32.6
CCOC(=O)c1c(C)nc2c(c1-c1cc(OC)ccc1OC)C(=O)c1ccccc1-2 | . | . | . | . | . | /
C=CCCC(=O)NC1CCCc2c1cnn2-c1ccccc1F (stereo unspecified) | . | . | . | . | 29 | .
CCOC(=O)C1(C)CCCCCN1C(=O)c1ccc(N(C)C)cc1 (stereo unspecified) | / | / | / | / | . | /
Cc1ccc(S(=O)(=O)N2CCc3cc4c(cc3C2C)OCCCO4)cc1 (stereo unspecified) | . | . | . | . | 17.5 | .
CCN(CC)C(=O)C1=C(C)N(CCCOC)C(=O)C(CC(=O)NCCCCc2ccccc2)C1 (stereo unspecified) | / | / | / | / | . | /
CCc1ccc(OCC(=O)c2c(O)c3ccccc3oc2=O)cc1 | . | . | . | . | . | /
Cc1ccc(NC(=O)CCSc2ccccn2)cc1 | . | . | . | . | . | /
O=C(Cn1cc(COc2ccc3ccccc3c2)nn1)NS(=O)(=O)c1cccc(OC(F)F)c1 | / | / | / | / | . | /
CC(C)S(=O)(=O)c1csc(NC(=O)Nc2cccc([N+](=O)[O-])c2)c1Cl | . | . | . | . | 22 | .
